# Where a name gives a salt, the structure may show the parent alone. Unmarked numbers belong to inactive results.
# Key:
# Settings in all cases: 20 µM
# [1] = tested on: Salmonella enterica typhimurium; experiment: growth AUC normalised to DMSO control (fraction of control); higher = less growth inhibition, active = hit call of the paper
# Outline: (§1)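 After two anaerobic passages, pathogens were added at a starting OD578 of 0.01 to pre-reduced mGAM plates holding compound at 20 μM with 1% DMSO; hemin and NAD were supplemented for Haemophilus parainfluenzae. Sealed with breathable membranes, plates were read at OD578 hourly for 24 h, in three biological replicates. The trapezoidal rule, applied up to the exponential-to-stationary transition, gave the growth-curve AUC, which was normalised to DMSO controls on the same plate.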
# [2] = tested on: Shigella flexneri; experiment: as above
# Outline: as §1
# [3] = tested on: Vibrio cholerae; experiment: as above
# Outline: as §1
# [4] = tested on: Yersinia pseudotuberculosis; experiment: as above
# Outline: as §1
# [5] = tested on: P. vulgatus RND KO; experiment: growth AUC normalised to DMSO control (median) (fraction of control); higher = less growth inhibition, active = hit call of the paper
# Outline: (§2)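 Area under the growth curve, calculated by the trapezoidal rule up to entry into stationary phase, was normalised to vehicle wells on the same plate. Strains had been passaged twice overnight without oxygen and then grown in mGAM in 96-well plates from OD578 0.01, each with an approved-drug library compound at 20 μM in 1% DMSO. OD578 was read hourly over 24 h in an anaerobic incubator, and the median of three biological replicates is given.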
# [6] = tested on: P. vulgatus WT; experiment: as above
# Outline: as §2
# [7] = tested on: S. enterica typhimurium WT; experiment: as above
# Outline: as §2
# [8] = tested on: S. enterica typhimurium tolC KO; experiment: as above
# Outline: as §2
# 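Wherever growth AUC normalised to DMSO control (median) is given: active when median AUC fell below 0.1.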
Compound,growth AUC normalised to DMSO control [1],growth AUC normalised to DMSO control [2],growth AUC normalised to DMSO control [3],growth AUC normalised to DMSO control [4],growth AUC normalised to DMSO control [5],growth AUC normalised to DMSO control [6],growth AUC normalised to DMSO control [7],growth AUC normalised to DMSO control [8]
CCOC(=O)c1ccc(N)cc1 [Benzocaine],1.02,1.03,1.07,1.03,1.04,1.07,1.01,1.01
Nc1ccccc1S(N)(=O)=O [o-Sulfanilamide],0.993,0.971,0.988,0.99,1.01,1.01,1.01,1
C#Cc1cccc(Nc2ncnc3cc(OCCOC)c(OCCOC)cc23)c1 [Erlotinib],1,1.03,1.02,0.995,0.967,0.989,0.997,0.938
C=C1c2c(Cl)ccc(O)c2C(O)=C2C(=O)[C@]3(O)C(O)=C(C(N)=O)C(=O)[C@@H](N(C)C)[C@@H]3[C@@H](O)[C@H]12.O=C(O)c1cc(S(=O)(=O)O)ccc1O [Meclocycline sulfosalicylate],0.00503 (active),0.015 (active),0.0396 (active),0.0398 (active),0.0142 (active),0.022 (active),0.0103 (active),0.00967 (active)
CCc1nc(N)nc(N)c1-c1ccc(Cl)cc1 [Pyrimethamine],0.915 (active),0.851 (active),0.908,0.932,0.57,0.288,0.93,0.66
COC(=O)[C@@H]1[C@H]2C[C@H]3c4[nH]c5ccccc5c4CCN3C[C@@H]2CC[C@@H]1O [Yohimbine hydrochloride],0.984,0.958,0.969,1,0.984,1.01,1,1
CC(C)CC(=O)N[C@H](C(=O)N[C@H](C(=O)N[C@@H](CC(C)C)[C@@H](O)CC(=O)N[C@@H](C)C(=O)N[C@@H](CC(C)C)[C@@H](O)CC(=O)O)C(C)C)C(C)C [Pepstatin A],1.01,1.03,1.04,1,1.02,1.05,1.01,0.988
CN1CCN(CC(=O)N2c3ccccc3C(=O)Nc3cccnc32)CC1 [Pirenzepine dihydrochloride],0.993,1,0.988,1.01,1,0.98,0.999,1
CCCCN(CCCC)CCCOC(=O)c1ccc(N)cc1 [Butacaine],0.988,1.01,0.981,1,1.05,1.04,1.01,1
O=C(NC(Cc1cc(=O)[nH]c2ccccc12)C(=O)O)c1ccc(Cl)cc1 (stereo not given) [Rebamipide],1,1.03,1.03,0.997,1.06,1.09,0.99,0.998
COC(=O)C1=C(C#N)NC(C)=C(C(=O)OC(C)C)C1c1cccc([N+](=O)[O-])c1 (stereo not given) [Nilvadipine],1.01,1.03,1.02,1.02,1.15,1.12,1,0.922
C=CCc1ccccc1OCC(O)CNC(C)C (stereo not given) [Alprenolol hydrochloride],1.01,1.06,1.04,1.01,1.07,1.08,0.995,0.997
CC[C@H](C)C(=O)O[C@H]1C[C@@H](C)C=C2C=C[C@H](C)[C@H](CC[C@@H]3C[C@@H](O)CC(=O)O3)[C@H]21 [Lovastatin],0.999,0.997,0.995,0.999,0.958,0.928,0.99,0.967
CC(CN(C)C)C(C)(O)Cc1ccc(Cl)cc1 (stereo not given) [Clobutinol hydrochloride],0.999,0.98,0.987,0.993,0.999,1.03,1.01,0.994
CO[C@H]1/C=C/O[C@@]2(C)Oc3c(C)c(O)c4c(O)c(c(/C=N/N5CCN(C6CCCC6)CC5)c(O)c4c3C2=O)NC(=O)/C(C)=C\C=C\[C@H](C)[C@H](O)[C@@H](C)[C@@H](O)[C@@H](C)[C@H](OC(C)=O)[C@@H]1C [Rifapentine],0.258 (active),0.588 (active),1.03,0.0449 (active),0.0203 (active),0.0164 (active),0.78,0.716
O=C(O)c1cn(-c2ccc(F)cc2)c2cc(N3CCNCC3)c(F)cc2c1=O [Sarafloxacin],0.0114 (active),0.0236 (active),0.0367 (active),0.0409 (active),0.0128 (active),0.0174 (active),0.00503 (active),0.0079 (active)
OCC(O)CN1CCN(c2ccccc2)CC1 (stereo not given) [Dropropizine],1.02,1.06,1.04,1.01,1.05,1.06,0.991,0.981
Nc1cc(-c2ccncc2)c[nH]c1=O [Amrinone],1.01,1.06,1.07,1,1.05,1.06,1,1.02
O=C(O)CNC(=O)C(CS)Cc1ccccc1 (stereo not given) [Thiorphan],1.02,1.05,1.08,1.01,0.993,1,0.997,0.995
CN(C)CCC=C1c2ccccc2COc2ccccc21 [Doxepin hydrochloride],1,0.977,0.899,0.994,0.976,0.962,0.997,0.977
Cc1c(C)c2c(c(C)c1O)CCC(C)(C(=O)O)O2 (stereo not given) [Trolox],1,1.02,0.995,1.01,0.996,1.02,1,1
CN[C@@H]1[C@H](O[C@H]2[C@H](O[C@H]3[C@H](O)[C@@H](O)[C@H](N=C(N)N)[C@@H](O)[C@@H]3N=C(N)N)O[C@@H](C)[C@]2(O)C=O)O[C@@H](CO)[C@H](O)[C@H]1O [Streptomycin sulfate],1.02,1.05,1.06,0.965,1.05,1.09,0.983,1
CNS(=O)(=O)Cc1ccc2[nH]cc(CCN(C)C)c2c1 [Sumatriptan succinate],0.996,0.967,0.988,1,1.03,1.01,1.01,1
CC(=O)Oc1cc(C(F)(F)F)ccc1C(=O)O [Triflusal],0.964,0.949,0.959,0.954,0.979,1,0.995,0.955
CCC[C@H](N[C@@H](C)C(=O)N1[C@H](C(=O)O)C[C@@H]2CCCC[C@@H]21)C(=O)OCC [Perindopril],1.02,1.02,0.963,1.04,1.03,1.04,1.01,1
CCc1c(C)[nH]c2c1C(=O)C(CN1CCOCC1)CC2 (stereo not given) [Molindone hydrochloride],1,1.02,1.04,1.01,1.03,1.05,1.02,1.01
Nc1c(Br)cc(Br)cc1CN[C@H]1CC[C@H](O)CC1 [Ambroxol hydrochloride],0.979,0.987,0.963,1,0.955,0.961,0.982,0.991
C[C@@H](O[C@H]1OCCN(Cc2n[nH]c(=O)[nH]2)[C@H]1c1ccc(F)cc1)c1cc(C(F)(F)F)cc(C(F)(F)F)c1 [Aprepitant],0.993,0.978,0.985,0.976,0.0129 (active),0.0137 (active),0.994,0.997
CN(C)CCC(c1ccc(Br)cc1)c1ccccn1 (stereo not given) [Brompheniramine maleate],0.99,1,1.02,1,0.994,0.995,0.977,0.856
CC(=O)CC(c1ccccc1)c1c(O)c2ccccc2oc1=O (stereo not given) [Warfarin],0.999,0.996,0.945,0.999,1,1.03,0.999,0.988
